Data on 54 molecules can be found in publication PMC4552634, “A New Set of Chemical Starting Points with Plasmodium falciparum Transmission-Blocking Potential for Antimalarial Drug Discovery” (PLoS ONE, 2015).

SMILES strings stand for the structures. Out of some 13,000 compounds screened, about 3,200 (25%) showed an effect of 50% or more. Some of the results follow.

The test relates to P. falciparum stage V gametocytes. Details: BacTiter-Glo ATP luminescence viability of purified stage V gametocytes in 384-well plates, per cent inhibition versus DMSO. The note with it: 48 h, 5 µM; inhibitor.
On to `N#Cc1ccc(CN2CCC(Oc3ccc(NC(=O)c4cccs4)cc3)C2)cc1` (stereo not drawn) [TCMDC-133959], for which the “% Inhibition” value is on record as 8.963%. For `Cc1ccc(NC(=O)c2ccc(N3CCN(c4ccncc4)CC3)cc2)cc1F` [TCMDC-135126] the value was 6.025%; for `CN(C)c1ccc(-c2nnc(Sc3ccc(C#N)c([N+](=O)[O-])c3)n2Cc2ccco2)cc1` [TCMDC-135611], 2.069%. The figure for `CCC(C)CN1C(=O)C(c2ccccc2)(c2ccccc2)N=C1N` (stereo not drawn) [TCMDC-136799] is -2.713%; for `Cn1cccc1C(=O)C(=O)Nc1cccc(-c2ccc(-c3nc4ccc(C(F)(F)F)cc4[nH]3)cc2)c1` [TCMDC-136910] it is 0.09328%.

For the molecule `O=C(Nc1ccc(-c2nc3ccccc3[nH]2)cc1)C1CCN(Cc2cccc(F)c2F)CC1` [TCMDC-124682], the “% Inhibition” value is recorded as -38.06%. For `COc1ccc(NS(=O)(=O)c2cccc(C(=O)Nc3ccc(C(F)(F)F)cc3)c2)cc1N1CCN(CC(C)C)CC1` [TCMDC-141780] the value was -61.2%; for `COc1ccc(NC(=O)c2ccc(Br)c(C)c2)cc1N1CCN(CCCc2c[nH]c3ccccc23)CC1` [TCMDC-139036], 49.59%; for `CC[C@H]1CN(CCCC(=O)c2ccccc2)CC[C@H]1CCCc1ccnc2ccc(OC(=O)c3ccccc3)cc12` [TCMDC-131478], 92.9%. The figure for `Cc1[nH]c(C)c(-c2ccc(-c3ccccc3Cl)nc2)c(=O)c1Cl` [TCMDC-136303] is 74.15%; for `Cc1cc2ccc(/C=C/C(=O)NC3CCC(CCN4CCc5ccc(C#N)cc5CC4)CC3)cc2[nH]1` (stereo not drawn) [TCMDC-139668] it is -29.35%.

`Clc1ccc(OCCC2CCN(CCCCCCN3CCCCC3)CC2)cc1Cl` [TCMDC-138982]: the “% Inhibition” value turned out to be 100.1%. For `O=C(Nc1ccsc1)Nc1cccc(-c2cccc(-c3nc4ccccc4[nH]3)c2)c1` [TCMDC-133212] the value was -2.113%; for `CCN(CC)S(=O)(=O)c1ccc(Cl)c(C(=O)Nc2ccc3nc(C)sc3c2)c1` [TCMDC-124376], 33.54%. In the case of `CN(c1ccnc(Nc2ccc(CS(C)(=O)=O)cc2)n1)C1CCN(Cc2ccccc2)CC1` [TCMDC-134396], the “% Inhibition” value is given as -3.005%. The figure for `O=c1cc(NCCC2CC=CCN2Cc2ccc(Cl)c(Cl)c2)[nH]c2ccccc12` (stereo not drawn) [TCMDC-139445] is 3.776%; for `COc1ccc2nc3cc(Cl)ccc3c(NCCCCCCNc3c4ccc(Cl)cc4nc4ccc(OC)cc34)c2c1` [TCMDC-137503] it is 106.2%. For `COc1ccc(C(=O)CCC(=O)N(CCSC(C)(C)C)Cc2ccc(-c3ccc(CNCCc4ccc(S(C)(=O)=O)cc4)cn3)cc2)cc1F` [TCMDC-141517] the value was 33.86%; for `CN1CCC(NCc2ccc(-c3cccc(S(=O)(=O)NCc4ccccc4)c3)cc2)CC1` [TCMDC-132238], 104.8%; for `Cc1cc(NC(=O)Nc2ccc3sccc3c2)c2ccccc2n1` [TCMDC-138970], 36.17%. For `CCN1CCN(CCCNc2c3ccc(Cl)cc3nc3ccc(OC)cc23)CC1` [TCMDC-137586] the value was 86.55%; for `CCc1c(CCNCCCCCCNCCc2ccc([N+](=O)[O-])cc2)ccc(O)c1O` [TCMDC-132067], 69.46%. As for `CCCCCc1cc(O)c2c3c(c(=O)oc2c1)CN(C)CC3` [TCMDC-124170], the “% Inhibition” value came to 9.829%. For `COc1ccc(NC(=O)[C@H](Cc2ccccc2)Nc2nc(NCCN3CCCC3)ncc2C)cc1` [TCMDC-134860] the value was 27.32%; for `O=c1ccc(-c2nc3cc(Cl)c(Cl)cc3n2Cc2ccc(Cl)cc2Cl)c[nH]1` [TCMDC-124041], 6.921%; for `CN1CCN(c2ncnc3ccc(NC(=O)Nc4ccc(Cl)c(Cl)c4)cc23)CC1` [TCMDC-139439], 21.32%. For `CCC(=O)Nc1cc(=O)[nH]c2nc(-c3ccc(Cl)cc3)nn12` [TCMDC-125473] the value was -75.71%; for `CCCNc1ccc(-c2cc(C(N)=O)c3[nH]cc(C4CCN(S(=O)(=O)CC)CC4)c3c2)cn1` [TCMDC-136721], 8.74%. The figure for `CCOc1cc(C(=O)NC2CCN(Cc3ccccc3)CC2)ccc1-c1nc2cc(Cl)c(Cl)cc2[nH]1` [TCMDC-140080] is -6.754%; for `O=C(NCc1ccc2c(c1)OCO2)c1nn(CCN2CCC(N3CCCC3)CC2)cc1-c1ccc(Cl)c(Cl)c1` [TCMDC-141908] it is -16.74%; for `CCc1ccc(NC(=O)c2cccc(CN3CCCN(Cc4cccc(O)c4)CC3)c2)cc1` [TCMDC-135989] it is -33.27%.

Consider `Cc1ccc(N/C(N)=N/c2ncccc2OCc2c(F)cccc2Cl)cc1` [TCMDC-138944], for which the “% Inhibition” value came to 83.96%. For `Cc1[nH]c(C)c(-c2ccc(CCc3ccc(N)cc3)cc2)c(=O)c1Cl` [TCMDC-135678] the value was 70.67%; for `Cc1ccc(NC(=O)NC2CCN(c3ccnc4cc(Cl)ccc34)C2)cc1` (stereo not drawn) [TCMDC-133651], 27.92%.

Regarding `CN(CCCCNC(=O)c1ccc(-c2ccccc2)cc1)C1CCc2c(O)cccc2C1` (stereo not drawn) [TCMDC-139005], the “% Inhibition” value was found to be -43.63%. The figure for `Cn1nc(-c2cccc(CNC3CCc4ccccc43)c2)c2cnc(NC3CCCC3)nc21` (stereo not drawn) [TCMDC-135030] is -10.51%; for `Fc1ccc(-c2cc3ncnc(N4CCN(CCN5CCCC5)CC4)c3s2)cc1` [TCMDC-125053] it is 6.032%; for `c1cc(CN2CCC(CCN3CCCCC3)CC2)cc(-c2cccc(-c3nc4ccccc4[nH]3)c2)c1` [TCMDC-133920] it is 106.4%. On to `Cc1csc2nc(C(C)c3ccc(NC(=O)c4cccs4)cc3)oc(=O)c12` (stereo not drawn) [TCMDC-139034], for which the “% Inhibition” value is given as 5.722%. For `CC(C)CCN1CCCN(Cc2ccc(C(=O)Nc3ccc(C(C)(C)C)cc3)cc2)CC1` [TCMDC-136444] the value was 35.23%; for `OC(CNC1CCCCC1)c1ccc(Cl)c(Cl)c1` (stereo not drawn) [TCMDC-123990], 75.22%; for `CN(CCC(CCN1CCC(c2c[nH]c3ccccc23)CC1)c1ccccc1)C(=O)Nc1ccc(Cl)c(Cl)c1` (stereo not drawn) [TCMDC-139625], -72.07%. The figure for `COc1ccc(CNC(=O)NC2CCN(c3ccnc(Nc4ccc(OC)cc4)n3)C2)cc1` (stereo not drawn) [TCMDC-133607] is 11.17%; for `Cc1cc(Nc2cc(Cl)cc(Cl)c2)nc(N)n1` [TCMDC-123780] it is 13.41%; for `COc1ccc(-c2cc(-c3nc4ccc(C(=O)N5CCOCC5)cc4[nH]3)c(=O)n(C)c2)cc1OC` [TCMDC-135055] it is 52.78%. The figure for `Cl.c1ccc(CN2CCN(CCNc3c4ccccc4nc4ccccc34)CC2)cc1` [TCMDC-137571] is 58.89%; for `COc1cc2nc(NCc3nc4ccccc4[nH]3)nc(N)c2cc1OC.Cl` [TCMDC-131892] it is 36.75%; for `Cc1cccc(NC(=O)Nc2cccc(-c3ccc(-c4nc5ccc(C(F)(F)F)cc5[nH]4)cc3)c2)c1` [TCMDC-133305] it is 4.928%.

As to `Cc1cccc(C)c1CNc1ccnc2cc(Br)ccc12` [TCMDC-132168], the “% Inhibition” value amounted to -25.57%. The figure for `COCCn1c(C)nc2ccccc2c1=O` [TCMDC-124916] is -2.427%; for `COc1ccc(C2CC(c3cccs3)=NN2C(=O)COc2cccc(C(C)=O)c2)cc1OC` (stereo not drawn) [TCMDC-125111] it is -18.64%. Regarding `CC(C)C[C@H](NC(=O)c1ccc(OCCN2CCOCC2)cc1)C(=O)N[C@H](/C=N/N1CCN(C)C1=O)CCc1ccccc1` [TCMDC-136154], the “% Inhibition” value is on record as 6.527%. The figure for `CN(C)C(=O)n1cnc(S(=O)(=O)N(C)c2ccc(Cl)cc2)n1` [TCMDC-134395] is 5.684%; for `COc1ccc2nccc([C@@H](O)CN3CCC(NCc4nc5cc(F)ccc5o4)CC3)c2c1` [TCMDC-140783] it is -5.365%.

The term % Inhibition denotes the change of the read-out against control, counted positive when it falls.
